Test results: PubChem BioAssay AID1159580 (chemical genetic matrix, 2015)
Among all 5,500 compounds or so, about 2,000 (36%) were called active. Another 18% or so got no clear call; they are omitted. Some of the results follow. Unmarked numbers belong to inactive results. Rule as the data show it: active = normalized growth mostly below about 0.91 (no sharp cut-off); inconclusive = no clear call, values can overlap the other calls; inactive = mostly above about 0.92.

Experiment: chemical genetic growth profiling, strain panel (AID 1159580);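 also: tested at 20 µM; growth read once vehicle control cultures reached saturation at 30 °C; 1 = growth at the plate median or of vehicle wells; lower values mean less growth of the strain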
Details: growth OD
[1] = S. cerevisiae deletion strains, locus YDR150W, strain NUM1, hits give low values
[2] = S. cerevisiae deletion strains, locus YGR078C, strain PAC10, hits give low values
[3] = S. cerevisiae deletion strains, locus YNL128W, strain TEP1, hits give low values
[4] = S. cerevisiae deletion strains, locus YNL322C, strain KRE1, hits give low values
[5] = S. cerevisiae deletion strains, locus YPL055C, strain LGE1, hits give low values
[6] = S. cerevisiae deletion strains, locus YPL241C, strain CIN2, hits give low values

## CCCCCCCCCCCCCC(=O)O[C@@H]1[C@@H](C)[C@@]2(O)[C@@H](C=C(CO)C[C@@]3(O)C(=O)C(C)=C[C@@H]23)C2C(C)(C)[C@@]21OC(C)=O (some centres undefined)
S. cerevisiae deletion strains, locus YAL040C, strain CLN3, hits give low values
  normalized growth: 0.977
S. cerevisiae deletion strains, locus YCL061C, strain MRC1 (second series), hits give low values
  normalized growth: 0.992
[1]
  normalized growth: 0.999
S. cerevisiae deletion strains, locus YDR363W, strain ESC2, hits give low values
  normalized growth: 0.999
S. cerevisiae deletion strains, locus YER002W, strain NOP16, hits give low values
  normalized growth: 0.985
[2]
  normalized growth: 0.972
[3]
  normalized growth: 1.01
S. cerevisiae deletion strains, locus YNL175C, strain NOP13, hits give low values
  normalized growth: 1.01
S. cerevisiae deletion strains, locus YNL197C, strain WHI3, hits give low values
  normalized growth: 1.02
S. cerevisiae deletion strains, locus YNL224C, strain SQS1, hits give low values
  normalized growth: 1.01
[4]
  normalized growth: 1
S. cerevisiae deletion strains, locus YOR083W, strain WHI5 (second series), hits give low values
  normalized growth: 1.01
[5]
  normalized growth: 1.06
[6]
  normalized growth: 0.997

## Clc1cccc(NC2=NCCS2)c1Cl
S. cerevisiae deletion strains, locus YAL013W, strain DEP1, hits give low values
  normalized growth: 0.995
S. cerevisiae deletion strains, locus YBR229C, strain ROT2, hits give low values
  normalized growth: 1
S. cerevisiae deletion strains, locus YDL101C, strain DUN1, hits give low values
  normalized growth: 1.03
[1]
  normalized growth: 0.984
S. cerevisiae deletion strains, locus YEL061C, strain CIN8, hits give low values
  normalized growth: 0.974
[2]
  normalized growth: 1
S. cerevisiae deletion strains, locus YHR030C, strain SLT2, hits give low values
  normalized growth: 0.698
S. cerevisiae deletion strains, locus YHR087W, strain rtc3, hits give low values
  normalized growth: 1.02
S. cerevisiae deletion strains, locus YJL187C, strain SWE1, hits give low values
  normalized growth: 1
S. cerevisiae deletion strains, locus YJR043C, strain POL32, hits give low values
  normalized growth: 1.01
S. cerevisiae deletion strains, locus YJR075W, strain HOC1, hits give low values
  normalized growth: 1.02
S. cerevisiae deletion strains, locus YKL190W, strain CNB1, hits give low values
  normalized growth: 0.996
S. cerevisiae deletion strains, locus YLR039C, strain RIC1, hits give low values
  normalized growth: 0.721 (active)
S. cerevisiae deletion strains, locus YLR058C, strain SHM2 (second series), hits give low values
  normalized growth: 1
S. cerevisiae deletion strains, locus YLR085C, strain ARP6, hits give low values
  normalized growth: 0.931
S. cerevisiae deletion strains, locus YLR262C, strain YPT6, hits give low values
  normalized growth: 0.817
S. cerevisiae deletion strains, locus YML094W, strain GIM5, hits give low values
  normalized growth: 1.03
S. cerevisiae deletion strains, locus YMR219W, strain ESC1, hits give low values
  normalized growth: 1.01
S. cerevisiae deletion strains, locus YMR263W, strain SAP30, hits give low values
  normalized growth: 0.969
S. cerevisiae deletion strains, locus YMR307W, strain GAS1, hits give low values
  normalized growth: 0.776
[3]
  normalized growth: 1.02
S. cerevisiae deletion strains, locus YNL153C, strain GIM3, hits give low values
  normalized growth: 1
S. cerevisiae deletion strains, locus YNL298W, strain CLA4 (second series), hits give low values
  normalized growth: 0.946
[4]
  normalized growth: 0.994
S. cerevisiae deletion strains, locus YNR030W, strain Alg12, hits give low values
  normalized growth: 0.971
S. cerevisiae deletion strains, locus YOL006C, strain TOP1, hits give low values
  normalized growth: 0.722 (active)
[5]
  normalized growth: 0.953
[6]
  normalized growth: 1.05
S. cerevisiae deletion strains, locus YPR135W, strain CTF4, hits give low values
  normalized growth: 0.928
S. cerevisiae strains, strain wild type, hits give low values
  normalized growth: 0.983
